Mcl1-Noxa inh = Mcl-1/Noxa interaction inhibition; Q07820; TR-FRET Mcl-1/Noxa peptide binding, 2 h; inhibition, % at 21.7 µM; actives 1.5% (n = 220,000);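 active = compounds that cut the protein-peptide binding signal by more than 50% relative to plate controls in a single-dose test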;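 note: His-tagged Mcl-1 with rhodamine Noxa BH3 peptide and terbium anti-His antibody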
Target sequence (Q07820 whole entry, looked up): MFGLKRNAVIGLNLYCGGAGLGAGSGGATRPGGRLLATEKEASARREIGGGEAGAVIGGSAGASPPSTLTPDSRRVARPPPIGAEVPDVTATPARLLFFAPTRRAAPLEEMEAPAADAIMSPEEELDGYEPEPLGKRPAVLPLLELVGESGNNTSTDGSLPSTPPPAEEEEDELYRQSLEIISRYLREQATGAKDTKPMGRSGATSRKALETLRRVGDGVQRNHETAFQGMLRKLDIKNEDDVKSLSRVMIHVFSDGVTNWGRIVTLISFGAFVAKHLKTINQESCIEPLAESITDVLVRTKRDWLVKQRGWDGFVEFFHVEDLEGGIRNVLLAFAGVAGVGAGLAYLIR
Bcl-xL primary = blocks human Bcl-xL binding to Bim BH3 peptide; inhibition, % at 10.9 µM; AID 2129; GST-Bcl-xL / FITC-Bim BH3 peptide fluorescence polarization; actives 0.7% (n = 320,000);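 active = inhibition above the mean of all tested compounds plus 3 SD, cutoff set per campaign, cut at about 30% in these data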;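 note: inhibitors lower millipolarization by displacing the labeled peptide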
MCL1-BIM inh = inhibitors of human MCL1 binding to BIM-BH3 peptide; Q07820; GST-MCL1 / FITC-Bim-BH3 fluorescence polarization; inhibition, % at 10.9 µM; actives 0.68% (n = 320,000);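 active = inhibition above the mean inhibition of all tested compounds plus 3 SD, set per campaign, cut at about 40% in these data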;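 note: higher means more loss of mP so more displacement of Bim peptide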
Mcl-1 Bim block = human Bim-Mcl-1 interaction inhibition; inhibition, % at 10 µM; AID 1009; Bead-based flow cytometry, Bim peptide-Mcl-1 binding; actives 0.1% (n = 190,000); in the data active = inhibition above about 40%
GLD-1 TGE inh = GLD-1-TGE RNA interaction inhibition (C. elegans). Q17339. purified GLD-1 + fluorescein TGE RNA, fluorescence polarization. inhibition, % at 5.96 µM. actives 0.44% (n = 320,000);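 active = percent inhibition above a per-plate cutoff, the plate mean of test compounds plus 3 SD, cut at about 30% in these data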
Mcl1-Bid inh = disrupts binding of human Mcl-1 to Bid peptide; Q07820; TR-FRET Mcl-1/Bid-Dy647 peptide binding, 1536-well; inhibition, % at 21.7 µM; actives 0.97% (n = 220,000);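 active = compounds that cut the binding signal by more than half at the single screening dose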;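 note: His-tagged Mcl-1 with europium anti-His antibody binding Bid BH3 peptide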
GLD1 RNA confirm = confirmation of C. elegans GLD-1 TGE RNA binding inhibitors; actives 10% (n = 550); GLD-1/FL-TGE RNA fluorescence polarization, biochemical; inhibition, % at 5.96 µM; shares compounds with GLD-1 TGE inh;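 active = average inhibition across triplicates above the hit cutoff set in the primary screen, cut at about 32% in these data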
Each line names hits and unclear results; the compound was inactive in the other large screens (follow-up assays come after a bar, where shown). A selection: hits, their analogues and other compounds. The true share with any hit is near 2.3%.

O=[N+]([O-])c1cc([N+](=O)[O-])c(Oc2ccc(Br)cc2Br)cc1NN1CCCCC1	GLD-1 TGE inh 100 (no result: Mcl1-Noxa inh, Mcl-1 Bim block, Mcl1-Bid inh) | GLD1 RNA confirm inactive
CCc1cccc(NC(=O)CCCn2nc(CC)n3c(cc4occc43)c2=O)c1	GLD-1 TGE inh 31 (no result: Mcl1-Noxa inh, Mcl-1 Bim block, Mcl1-Bid inh) | GLD1 RNA confirm inactive
O=C(Nc1ccccc1)Nc1ccc(Cl)nc1Cl	GLD-1 TGE inh 36 (no result: Mcl1-Noxa inh, Mcl-1 Bim block, Mcl1-Bid inh) | GLD1 RNA confirm inactive
O=C(CSc1nn(-c2ccc(Cl)cc2)c(=S)s1)NCC1CCCO1 (configuration not stated)	none
COc1ccc(-c2cc(C(=O)N(C)Cc3nc4ccccc4c(=O)[nH]3)c3ccccc3n2)cc1OC	none (no result: Mcl1-Noxa inh, Bcl-xL primary, MCL1-BIM inh, Mcl-1 Bim block, Mcl1-Bid inh)
Cc1oc(/N=C/c2ccc3c(c2)OCO3)c(C#N)c1C	GLD-1 TGE inh 36 | GLD1 RNA confirm inactive
O=C(COC(=O)c1ccc(Br)cc1)NCc1ccccc1	GLD-1 TGE inh 41.2 | GLD1 RNA confirm inactive
Clc1ccc(/C=N/c2c(-c3ccco3)nc3ccccn23)cc1	Bcl-xL primary 39.1, MCL1-BIM inh 47.0, GLD-1 TGE inh 45.2 | GLD1 RNA confirm 43.8
O=C(c1ccccc1C(=O)N1CCN(c2ccccc2)CC1)N1CCN(c2ccccc2)CC1	Bcl-xL primary 46, MCL1-BIM inh 46, GLD-1 TGE inh 38 | GLD1 RNA confirm inactive
CC(Sc1ccccc1)C(=O)NNC(=O)c1csc(N2CCOCC2)n1 (configuration not stated)	none (no result: Mcl1-Noxa inh, Mcl-1 Bim block, Mcl1-Bid inh)
CCCCC(=O)Nc1ccc(NCc2ccc(C)s2)cc1	GLD-1 TGE inh 38.4 (no result: Mcl1-Noxa inh, Mcl-1 Bim block, Mcl1-Bid inh) | GLD1 RNA confirm inactive
CCC1c2ccc(C)n2CCN1C(=O)Nc1ccccc1C(=O)OC (configuration not stated)	Bcl-xL primary 41, MCL1-BIM inh 44, GLD-1 TGE inh 35 | GLD1 RNA confirm inactive
COc1cccc(OCCNc2cc(N3CCCCC3)ccc2[N+](=O)[O-])c1	GLD-1 TGE inh 59 | GLD1 RNA confirm inactive
O=C(CSc1nc2nn(-c3ccccc3)c(=O)c-2c2n1CCCCC2)Nc1ccc(F)c(F)c1	none (no result: Mcl1-Noxa inh, Bcl-xL primary, MCL1-BIM inh, Mcl-1 Bim block, Mcl1-Bid inh)
COc1ccc(NC(C)=O)cc1S(=O)(=O)N1CCN(C/C=C/c2ccccc2)CC1	none
CN1CCN(CP(=O)(N2CCOCC2)N2CCOCC2)CC1	GLD-1 TGE inh 43 | GLD1 RNA confirm inactive
Clc1ccc(Nc2ncn[nH]2)c(Cl)c1	none
COc1ccccc1Nc1nc(-c2cccc(N3C(=O)c4ccccc4C3=O)c2)cs1	none
FC(F)(F)c1ccccc1/C=N/n1c(COc2ccccc2)n[nH]c1=S	none (no result: Mcl1-Noxa inh, Mcl-1 Bim block, Mcl1-Bid inh)
CCCCC1CCC(C(=O)N(C)CC(=O)Nc2cccc(OC)c2)CC1 (configuration not stated)	none (no result: Mcl1-Noxa inh, Mcl-1 Bim block, Mcl1-Bid inh)
CC1(C)CC(=O)C2=C(C1)Nc1cc(Cl)ccc1S2	Bcl-xL primary 33.9, GLD-1 TGE inh 35.1 (no result: Mcl-1 Bim block) | GLD1 RNA confirm inactive
COc1ccc(C(=O)NC(C)c2nnc(SCC(=O)NC3CCCC3)n2C)cc1 (configuration not stated)	none (no result: Mcl1-Noxa inh, Mcl-1 Bim block, Mcl1-Bid inh)
Cc1noc(C)c1S(=O)(=O)N(CC(=O)NCCc1ccccc1)c1ccc(C(C)C)cc1	GLD-1 TGE inh 48.0 (no result: Mcl1-Noxa inh, Mcl-1 Bim block, Mcl1-Bid inh) | GLD1 RNA confirm inactive
Cc1ccc(S(=O)(=O)N(C)Cc2ccc(C(=O)N/N=C3\CCCC(=O)C3)cc2)cc1	GLD-1 TGE inh 49.1 | GLD1 RNA confirm inactive
CCN1C(=O)N/C(=C/c2ccc(C)o2)C1=O	GLD-1 TGE inh 43 | GLD1 RNA confirm inactive
COc1ccccc1NC(=O)c1ccc(Cl)c(S(=O)(=O)NCc2ccco2)c1	none (no result: Mcl1-Noxa inh, Mcl-1 Bim block, Mcl1-Bid inh)
CC(C)CCN(C)C1CCN(C(=O)Nc2c(F)cccc2F)CC1	Bcl-xL primary 37, GLD-1 TGE inh 35 | GLD1 RNA confirm inactive
CSc1ccc(/C=C(/NC(=O)c2ccco2)C(=O)N2CCOCC2)cc1	none (no result: Mcl1-Noxa inh, Mcl-1 Bim block, Mcl1-Bid inh)
CCOC(=O)Cc1csc(/N=C/c2c(O)n(-c3ccc(C)cc3C)c(=O)c3ccccc23)n1	GLD-1 TGE inh 38 | GLD1 RNA confirm inactive
CCCCCCOc1ccc(C(=O)O)cc1C#N	GLD-1 TGE inh 40.3 | GLD1 RNA confirm inactive
COc1ccccc1N1CCN(C(=O)c2ccc3c(=O)n(Cc4ccc5c(c4)OCO5)c(=O)[nH]c3c2)CC1	none (no result: Mcl1-Noxa inh, Mcl-1 Bim block, Mcl1-Bid inh)
